Wnt act: activators of Wnt/beta-catenin signaling; Wnt/beta-catenin reporter cell assay, activator, plate reader; activation, % at 9.35 µM; 300,000 compounds, 1.2% hits; in the data active = activation above about 30%, passing the limit was not always enough; inconclusive = no clear call, values can overlap the other calls
miR-122 sensor: inhibitors of miR-122 in Huh7 cells; Huh7 miR-122 Renilla luciferase sensor, 48 h; neutral wells = 0, positive control = 100; activation (reporter increase), % at 12.5 µM; 340,000 compounds, 0.3% hits; AID 602342;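 active = mean replicate activation score at least 90 and every replicate individually at or above 90; inconclusive = only one of the two criteria met; inactive = neither criterion met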;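 note: higher luciferase means less miR-122 activity so hits act as miR-122 inhibitors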
esBAF inh: inhibitors of esBAF chromatin remodeling in mouse ES cells; Bmi1-luciferase knock-in reporter, 24 h; 100% = twice the neutral-well signal; reporter increase, % at 12.5 µM; 350,000 compounds, 2% hits; in the data active = activation above about 40%; inconclusive = no clear call, values can overlap the other calls;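 note: a rise in the Bmi1 reporter signal indicates esBAF inhibition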
MITF act: increases MITF-driven TRPM1 promoter luciferase signal | SK-MEL-5 TRPM1-promoter luciferase, 24 h; % of positive control, neutral wells = 0 | activation, % at 12.5 µM | 300,000 compounds, 0.75% hits | AID 588334;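 active = mean activation of at least 80% with every replicate also reaching 80%; inconclusive = mean reaches 80% but some replicate falls short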
HIV Env fusion: inhibitors of HIV Env-mediated cell fusion | HeLa-JRFL Env/CEM21 cell fusion, luciferase | 360,000 compounds, 1.1% hits | inhibition, % at 12.3 µM;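 active = mean replicate inhibition score of at least 50 and every replicate individually at or above 50; inconclusive = only one of the two criteria met; inactive = mean below 50 and not all replicates reaching 50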
Large screens that a line does not name were inactive; [ ] = dose if it differs, or a comment. Only some compounds are listed: those with a hit (about 3.4% of all), similar ones and a draw of the others.

Cc1ccc(-c2c[n+]3c(n2-c2ccccc2)SCC3)cc1	HIV Env fusion 59 (no result: MITF act)
CC1(C)C(=O)OC(c2cccn2-c2ccc([N+](=O)[O-])cc2)C(C)(C)C1=O (configuration not stated)	none (no result: miR-122 sensor, esBAF inh)
CN1C(=O)c2cc(NC(=O)Nc3ccccc3F)ccc2OC[C@H]2O[C@H](CC(=O)O)CC[C@H]21	none (no result: Wnt act, MITF act)
COC1=C(c2ccccc2)C(=O)c2ccccc2C1=O	none (no result: miR-122 sensor, esBAF inh)
CCC(=O)N(C)C[C@@H]1Oc2cc(-c3cncnc3)ccc2S(=O)(=O)N([C@@H](C)CO)C[C@H]1C	none (no result: Wnt act, MITF act)
CCc1ccc(NC(=O)CSc2nc3n[nH]c(C)c3c(=N)n2-c2cccc(OC)c2)cc1	HIV Env fusion 58.7 (no result: miR-122 sensor)
COCC(=O)Nc1ccc2c(c1)C(=O)N(C)[C@H]1CC[C@H](CC(=O)NCc3ccc(OC)cc3)O[C@@H]1CO2	none (no result: Wnt act, MITF act)
CN(C(=O)CSc1ncnc2sccc12)C1CCCCC1	Wnt act 47, esBAF inh 75
Clc1ccc2c(c1)C(C1=NCCN1)c1ccccc1CS2 (configuration not stated)	HIV Env fusion 113.5 (no result: miR-122 sensor, esBAF inh)
Cc1ccsc1/C=N/Nc1nc2ccccc2s1	Wnt act 61.0 (no result: miR-122 sensor, esBAF inh, HIV Env fusion)
O=C1/C(=C\c2ccccc2)SC(=S)N1CCC(=O)N1CCCCC1CCO (configuration not stated)	none
C[C@H](CO)N1C[C@H](C)[C@@H](CN(C)C(=O)Nc2ccccc2)Oc2ccc(NC(=O)NC3CCCCC3)cc2CC1=O	none (no result: Wnt act, MITF act)
COc1cc(C#Cc2c(-c3cncn3C)n(C)c3ccc(-c4cnc(N5CCOCC5)nc4)cc23)cc(OC)c1	MITF act 89 (no result: miR-122 sensor)
Cc1ccc(O)c(NC(=O)c2cccc(S(=O)(=O)N3CCCCC3)c2)c1	miR-122 sensor 113 (no result: HIV Env fusion)
O=C(O)C1CCN(C(=O)c2ccco2)CC1	none
CCCn1c(SCC(=O)NC2CCCCC2)nnc1-c1ccncc1	Wnt act 54.2
O=C(C[C@H]1CC[C@@H](NC(=O)Nc2ccc3c(c2)OCO3)[C@@H](CO)O1)NCCCN1CCOCC1	none (no result: Wnt act, miR-122 sensor, MITF act, HIV Env fusion)
COc1ccc(-c2ccc(C(=O)Nc3ccccc3)c3occc23)c(C)c1	esBAF inh 86 (no result: MITF act)
O=c1[nH]cnc2c1nnn2C1OC(CO)C(O)C1O (configuration not stated)	esBAF inh 71 (no result: MITF act, HIV Env fusion)
Cc1ccccc1-c1cnc2c(c1)C(=O)N([C@H](C)CO)C[C@@H](C)[C@@H](CN(C)C(=O)CN(C)C)O2	none (no result: Wnt act, MITF act)
COc1ccccc1/C=C/C1(C(=O)NC2CCCC2)CC(=O)N1c1ccc(C)cc1 (configuration not stated)	none
NC(Cc1ccc(C(F)(F)F)cc1)c1csc(NC(=O)Nc2ccccc2Cc2ccccc2)n1 (configuration not stated)	HIV Env fusion 82 (no result: miR-122 sensor, MITF act)
COc1ccc(-c2csc(N)n2)cc1	none (no result: Wnt act, miR-122 sensor, esBAF inh)
CCN(CC)S(=O)(=O)c1ccc(Oc2ccccc2OC)cc1	none
Cc1cc(C)cc(OCc2nc(-c3cccnc3)no2)c1	none (no result: miR-122 sensor, esBAF inh)
O=C(C[C@H]1CC[C@H]2[C@@H](COC[C@H](O)CN2S(=O)(=O)c2ccccc2)O1)NCc1ccc2c(c1)OCO2	none (no result: Wnt act, MITF act, HIV Env fusion)
COc1ccccc1/C=C/C1(C(=O)NC2CCCC2)CC(=O)N1c1ccc(F)cc1 (configuration not stated)	HIV Env fusion 131.3
O=C(Nc1ncc(Cc2cccc(Cl)c2Cl)s1)C1CCCO1 (configuration not stated)	Wnt act 43.9, esBAF inh 84.7, MITF act 133.5
O=C(C[C@@H]1CC[C@@H]2[C@H](COC[C@@H](O)CN2Cc2ccc(Oc3ccccc3)cc2)O1)N1CCCCC1	none (no result: Wnt act, MITF act, HIV Env fusion)
O=C(Nc1nc2ccccc2s1)c1ccccc1[N+](=O)[O-]	esBAF inh 50 (no result: MITF act)
O=C(c1ccc(F)cc1)N1CCCCN2[C@H](CO)[C@H](c3ccc(C#CC4(O)CCCC4)cc3)[C@@H]2C1	none (no result: Wnt act, esBAF inh, MITF act, HIV Env fusion)
N#CCc1ccc(NC(=O)Nc2cccc3ccccc23)cc1	esBAF inh 49.0 (no result: Wnt act, HIV Env fusion)
O=C(Nc1ccc2c(c1)CCC2)c1cccc(F)c1	MITF act 95 (no result: esBAF inh)
Cc1cc(C(=O)Nc2cccc3c2O[C@@H](CN(C)S(=O)(=O)c2cccs2)[C@H](C)CN([C@@H](C)CO)C3=O)n(C)n1	none (no result: Wnt act, MITF act, HIV Env fusion)
O=C(Nc1ccc(SC(F)F)cc1)c1ccc2nccnc2c1	esBAF inh 122 (no result: Wnt act)

Compound activity as filed in PubChem.
